High-throughput results: PubChem, National Center for Advancing Translational Sciences (NCATS)
Sampled rows, rich in hits. Any-hit rate of the full collection: about 21%.
Cycloheximide cs = affects cycloheximide protein synthesis inhibition readout, counter-screen. cell reporter, cycloheximide protein synthesis inhibition counterscreen. max response, %. 300,000 tested, 12% active; in the data active means max response mostly above about 13%, no sharp cut-off; inactive means mostly below about 14%; further: read at 38.3 µM for the half of the compounds with a filed dose; 0% is about no effect
Pf growth 96h = P. falciparum growth inhibition at 96 hours. P. falciparum luciferase reporter growth, 96 h. Potency, µM (series often up to 28.7 µM), without a hit: at the top dose activity change, negative = inhibition, usual class: inhibitors. 320,000 tested, 6.9% active; active means well fitted inhibition curve with a large enough effect; inconclusive means small, poorly fitted or top-dose-only effect, or another doubt; inactive means no such curve, though single readings can be large or run the other way; further: potency means the concentration at half of the fitted maximal effect; on the % scale 0 is the no-effect control and ±100 the full control effect
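Plates of compound plus infected erythrocytes (2% hematocrit, 0.05% parasitemia final) incubate 96 hours, 37 C, 5% CO2. Detection reagent added; reduced luminescence from the parasites' luciferase reporter flags inhibition.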
Shiga inhibitor = Shiga toxin inhibition; Vero cells, Shiga toxin protein synthesis inhibition reporter; inhibition, % at 38.7 µM; 290,000 tested, 9.2% active; in the data active means inhibition mostly above about 28%, no sharp cut-off; inactive means mostly below about 43%; further: 0% is about no effect
Pf growth 48h = inhibits P. falciparum growth in the first generation, 48 h | 310,000 tested, 5.9% active | Potency, µM (top dose mostly 28.7 µM), without a hit: at the top dose activity change, negative = inhibition, hits mostly inhibitors | P. falciparum luciferase growth in erythrocytes, 48 h; active means well fitted inhibition curve with a large enough effect; inconclusive means small, poorly fitted or top-dose-only effect, or another doubt; inactive means no such curve, though single readings can be large or run the other way; further: potency means the concentration at half of the fitted maximal effect; on the % scale 0 is the no-effect control and ±100 the full control effect
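Luciferase-expressing parasites in RBCs, 2% Hct / 0.1% parasitemia final; RPMI 1640 + 0.5% Albumax; 37 C, 5% CO2, one generation; luminescence read-out, lower signal = inhibition.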
SARS PLpro yeast = blocks SARS-CoV papain-like protease in a yeast assay. S. cerevisiae expressing SARS-CoV PLpro, growth rescue. 330,000 tested, 0.19% active. Potency, µM (doses to about 32.9 µM), for inactives: top-dose activity, positive = growth rescue, hits mostly activators; further: potency means the concentration at half of the fitted maximal effect; 0% is about no effect; nearly all actives have a fitted effect of over 55% in size
NS1 inh = influenza NS1 inhibition. Potency, µM (series often up to 46.1 µM), without a hit: at the top dose activity, positive = more growth. 270,000 tested, 0.4% active. AID 2326; further: potency means the concentration at half of the fitted maximal effect; actives are rising curves; nearly all actives have a fitted effect of over 50% in size
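Recovery from NS1-induced slow growth read by OD600 in budding yeast switched to galactose assay medium (pH 6.0, -URA) at 1:100 dilution. Compound 23 nl per well; the matching strain lacking NS1 serves as control.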
* = called active by the depositor; [ ] = dose if it differs, or a comment. Unless noted, the call rests on the fitted dose curve.

How did Cc1ccccc1-n1c(SCc2csc(Nc3ccccc3)n2)nnc1-c1cccnc1 do in these assays?
Cycloheximide cs: -5; Pf growth 96h: 9.3µM*; Shiga inhibitor: -9; Pf growth 48h: inconclusive; SARS PLpro yeast: -8%; NS1 inh: 5%

What do the screens show for `CC(=O)c1ccc(NC2=NCCCS2)cc1`?
Cycloheximide cs: 15; Pf growth 96h: 20%; Shiga inhibitor: 10; Pf growth 48h: 76%; SARS PLpro yeast: -1%; NS1 inh: 1%

What do the screens show for `CC(C)CN1CCC(=O)N([C@H](COc2ccccc2)Cc2ccccc2)CC1`?
Cycloheximide cs: -2; Pf growth 96h: 12µM*; Shiga inhibitor: -5; Pf growth 48h: inconclusive; SARS PLpro yeast: 4%; NS1 inh: -16%

Results for COc1cccc(C(=O)NNC2=C(C(=O)C(F)(F)F)CCC2)c1 ?
Cycloheximide cs: 41*; Pf growth 96h: 48%; Shiga inhibitor: 68*; Pf growth 48h: 49%; SARS PLpro yeast: -1%; NS1 inh: -7%

How did CC(C)C[C@H](NC(=O)[C@H](CC(C)C)NC(=O)[C@@H](Cc1c[nH]c2ccccc12)NC(=O)[C@H](Cc1ccccc1)NC(=O)[C@@H](Cc1c[nH]c2ccccc12)NC(=O)[C@H](CCC(N)=O)NC(=O)[C@H](CCC(N)=O)NC(=O)[C@@H]1CCCN1C(=O)[C@H](CCCCN)NC(=O)[C@@H]1CCCN1C(=O)[C@@H](CCCNC(=N)N)NC(=O)[C@@H]1CCCN1C(=O)CNC(=O)[C@H](CC(C)C)NC(=O)[C@H](CC(C)C)NC(=O)[C@H](Cc1ccc(O)cc1)NC(=O)CNC(=O)[C@H](C)NC(=O)[C@H](CO)NC(=O)[C@H](CC(N)=O)NC(=O)[C@H](CC(C)C)NC(=O)[C@@H](NC(=O)[C@H](Cc1c[nH]c2ccccc12)NC(=O)CN)[C@@H](C)O)C(N)=O do in these assays?
Cycloheximide cs: -4; Shiga inhibitor: -4

What do the screens show for `CC(C)NC(=S)N(CCc1ccncc1)C(C)C`?
Cycloheximide cs: 0; Pf growth 96h: 1.3µM*; Shiga inhibitor: -3; Pf growth 48h: -4%; SARS PLpro yeast: -11%

What do the screens show for `CCCCNc1c(-c2cccc(-c3ccc(OC)cc3)c2)nc2ccc(C)cn12`?
Pf growth 96h: 3.7µM*; Pf growth 48h: 3.3µM*; SARS PLpro yeast: 0%

Results for Cc1cc2cc(C(c3nnnn3CC3CCCO3)N3CCCc4ccccc43)c(=O)[nH]c2cc1C (stereo not drawn) ?
Cycloheximide cs: 12*; Pf growth 96h: -21%; Shiga inhibitor: 13; Pf growth 48h: inconclusive; SARS PLpro yeast: -2%; NS1 inh: 5µM*

What do the screens show for `Cc1cc(C)cc(C(=O)Nc2cccc(NC(=O)c3ccco3)c2)c1`?
Cycloheximide cs: 21*; Pf growth 96h: -21%; Shiga inhibitor: 19; Pf growth 48h: inconclusive; SARS PLpro yeast: -11%; NS1 inh: -43%

What do the screens show for `CCc1cc(=O)oc2c3c(cc(OCC(=O)NCCCCCC(=O)O)c12)OC(C)(C)CC3`?
Cycloheximide cs: -2; Pf growth 96h: inconclusive; Shiga inhibitor: -5; Pf growth 48h: inconclusive; SARS PLpro yeast: -2%; NS1 inh: 3%

Results for O=c1cc(CN2CCCc3ccccc32)nc2sccn12 ?
Cycloheximide cs: 24*; Pf growth 96h: 11%; Shiga inhibitor: 59; Pf growth 48h: -18%; SARS PLpro yeast: 4%; NS1 inh: -5%

What do the screens show for `CN(C)S(=O)(=O)c1ccc(C(=O)Nc2ccccc2F)cc1`?
Cycloheximide cs: 8; Shiga inhibitor: 24; Pf growth 48h: 11%; SARS PLpro yeast: -3%; NS1 inh: 0%

Results for O=c1oc(Nc2ccccc2F)nc2ccccc12 ?
Cycloheximide cs: 34*; Pf growth 96h: 227%; Shiga inhibitor: 53*; Pf growth 48h: 62%; SARS PLpro yeast: 6%; NS1 inh: -7%

Results for CN(C)CCSc1nc(N)c2c3c(sc2n1)CN(C)CC3 ?
Cycloheximide cs: 11; Pf growth 96h: inconclusive; Shiga inhibitor: -6; Pf growth 48h: 4.1µM*; SARS PLpro yeast: 6%; NS1 inh: 3%

How did O=C(N/C(=C/c1cccnc1)C(=O)N1CCOCC1)c1ccccc1Br do in these assays?
Cycloheximide cs: 0; Pf growth 96h: 38%; Shiga inhibitor: -8; Pf growth 48h: 7%; SARS PLpro yeast: -19%; NS1 inh: 4%

Results for Clc1ccc(Nc2nc3ccccc3n3nnnc23)cc1 ?
Cycloheximide cs: 12; Shiga inhibitor: 2; Pf growth 48h: inconclusive; SARS PLpro yeast: -10%; NS1 inh: 2%

How did S=C(S)NCCN1CCNCC1 do in these assays?
NS1 inh: 3%
